Assay outcomes as filed in PubChem BioAssay.
Tau ThT inhib: inhibitors of human tau fibril formation, thioflavin T binding; recombinant tau K18 P301L, heparin-induced fibrillization, ThT fluorescence; actives 2.1% (n = 270,000); Potency, µM (top dose mostly 57.4 µM), actives largely listed as inhibitors; P10636; note: nearly all actives have a fitted effect of over 55% in size
Target sequence (P10636 561-689 P618L limits assumed): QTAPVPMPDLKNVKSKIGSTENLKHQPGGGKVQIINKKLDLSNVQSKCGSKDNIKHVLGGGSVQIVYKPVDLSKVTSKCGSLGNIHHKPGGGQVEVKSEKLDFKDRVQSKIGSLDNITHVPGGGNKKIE
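Fibril formation assay: tau K18 P301L at 15 uM with trace Alexa 594 label, heparin inducer 20 uM, pH 7 sodium acetate buffer, 37 C for 6 hr; endpoint ThT signal.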
FBPA coupling cs: counter-screen for Giardia aldolase inhibitors: coupling enzyme system; coupling enzyme system counterscreen, AmpLite Red fluorescence; activity change, negative = inhibition, % at 58.2 µM, hits read low; actives 0.67% (n = 290,000); AID 2472; in the data active = activity change below about -30%
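Final compound at 57.5 uM, incubated 10 min at RT with coupling enzyme reagent (glyceraldehyde-3-phosphate), then 20 min with substrate and AmpLite Red detection. Fluorescence read at 525/598 nm; tests interference with the coupling assay, not aldolase inhibition.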
Tau fluor counter: counter-screen for tau fibril formation inhibitors. tau K18 P301L Alexa594 fluorescence, heparin fibrillization. Potency, µM (series often up to 57.7 µM). actives 0.93% (n = 280,000). AID 1463; note: nearly all actives have a fitted effect of over 55% in size
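Human tau K18 P301L (15 uM unlabeled, 0.24 uM Alexa 594-labeled) in 100 mM sodium acetate pH 7 with 20 uM heparin, 6 hr at 37 C. ThT 30 uM added, 1 hr ambient; Alexa 594 FP and total fluorescence read at 555/632 nm.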
USP1 inh: inhibitors of human USP1/UAF1 deubiquitinase. O94782. recombinant USP1/UAF1, Ub-Rhodamine cleavage fluorescence. Potency, µM (highest dose often 57.1 µM), actives largely listed as inhibitors. actives 0.23% (n = 390,000). AID 743255; note: nearly all actives have a fitted effect of over 60% in size
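1 nM enzyme complex + cpd, 15 min RT; start with Ub-Rho 150nM final; kinetic fluorescence ex 480/em 540, 6 reads q60 s. Buffer 50mM HEPES pH 7.8, 0.5mM EDTA, 0.1 mg/ml BSA, 1mM TCEP, 0.01% Tween-20.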
Tau fibril FP: blocks human tau fibril formation measured by polarization; K18 P301L tau heparin fibrillization, Alexa594 FP, 6 h; actives 0.39% (n = 280,000); P10636; Potency, µM (top dose mostly 57.7 µM), usual class: inhibitors; note: nearly all actives have a fitted effect of over 55% in size
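Quantitative HTS format: compounds meet 15 uM recombinant K18 P301L tau and Alexa 594-tau tracer in 100 mM sodium acetate pH 7; 20 uM heparin triggers fibrillization at 37 C over 6 hr; FP gives the signal.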
Hits are given with their value; - = inactive; ? = inconclusive; . = no result given; ! = not active in a repeat; [ ] = dose if it differs, or a comment. A selection: hits, their analogues and other compounds. The true share with any hit is near 2.3%. Unless noted, calls come from the whole dose curve; as a rule, active = well fitted curve in the direction sought with a large enough effect; inconclusive = small, poorly fitted or top-dose-only effect, or another doubt; inactive = no such curve, though single readings can be large; an effect the other way counts as inactive or inconclusive.

SMILES | Tau ThT inhib | FBPA coupling cs | Tau fluor counter | USP1 inh | Tau fibril FP
C=CCSc1nnc2nc3c(nn12)c1cc(C)ccc1n3CC=C | 28.2µM | - | - | - | -
Cc1ccc2c(c1)c(=O)c(C(=O)c1ccc3c(c1)OCO3)cn2Cc1ccc(Cl)cc1 | ? | . | - | - | -
COc1ccc(-c2[nH]c(-c3cccc(OC)c3)nc2SCC(=O)NCc2ccco2)cc1 | ? | - | 14µM[quencher] | - | ?
Cc1ccc(-c2ccc(/C=C3\C(=O)ON=C3c3ccccc3)o2)c([N+](=O)[O-])c1 | 16µM | - | ? | ? | -
COc1ccc(OC)c(/C=N/N(C)c2ccccc2)c1 | 12.6µM | - | 11.2µM[quencher] | ? | -
Cc1cc(O)ccc1Nc1nc(-c2cccnc2)cs1 | . | - | . | - | .
Oc1ccc2ccccc2c1/C=N/c1nccs1 | ? | . | - | - | -
O=C(N/N=C/c1ccc(-c2ccccc2[N+](=O)[O-])o1)c1cncc(Br)c1 | 7.94µM | - | ? | - | ?
Cc1ccc(CSc2ncc(Cl)c(C(=O)Oc3ccccc3F)n2)cc1 | 15.8µM | . | - | - | -
CC(c1ccccc1)N1CC(C(=O)N2CCN(Cc3ccc(C#N)cc3)CC2)CC1=O (stereo not drawn) | . | . | . | - | .
CCC(C)N1C(=O)/C(=C/c2c(NCCCOC(C)C)nc3c(C)cccn3c2=O)SC1=S (stereo not drawn) | ? | - | - | - | 25µM
NC(=O)c1ccc(N=Cc2ccc([N+](=O)[O-])s2)cc1 | ? | -31 | - | 10µM | -
CC(Oc1ccc(Br)cc1)c1nc2c3ccccc3nc(=S)n2[nH]1 (stereo not drawn) | ? | - | ? | - | -
COc1ccc(OC2C(O)COC2/C=C/c2ccccc2)cc1 (stereo not drawn) | -[11.5 µM] | - | -[11.6 µM] | . | -[11.6 µM]
Cn1c(=O)c2c(n3ncnc13)NC(=O)CC2c1cccc(F)c1 (stereo not drawn) | - | . | - | - | -
Cc1ccc(NC(=O)C(Cc2c[nH]c3ccccc23)NC(=O)OC(C)(C)C)c(C)c1 (stereo not drawn) | - | . | ? | - | -
COc1ccccc1N1CCN(c2cc(C)nc3nncn23)CC1 | - | . | - | - | -
CN1CCc2c(sc3c2C(=O)NC(c2ccc(OC(=O)c4ccc(Cl)cc4)cc2)N3)C1 (stereo not drawn) | 6.31µM | . | - | ? | -
CCN(Cc1ccncc1)Cc1c(O)ccc2cc(Br)ccc12 | ? | -54 | ? | - | -
O=C(C1CCN(c2ncnc3c2sc2cccc(F)c23)CC1)N1CCCC1 | ? | -44 | - | . | -
COc1ccccc1N1CCN(CC(O)COc2c(OC)cccc2OC)CC1 (stereo not drawn) | 20µM | - | ? | - | ?
C#CCCOC(=O)N1C2=NC(C(=O)OC)=C(C(=O)OC)[C@@H]3N(CC#CC)c4ccccc4[C@]23C[C@H]1C(=O)OC | -[11.5 µM] | - | -[11.6 µM] | . | -[11.6 µM]
Cc1cc(C(=O)N/N=C/c2cc(Cl)cc([N+](=O)[O-])c2O)n[nH]1 | 12.6µM | - | ? | - | -
COC(=O)C1=C(C)N(Cc2cccnc2)C(=O)/C1=C\c1sccc1C | 14.1µM | - | - | - | -
Cc1ccc(NC(=O)CSc2nnc(COc3ccc(Cl)cc3)o2)cc1 | ? | . | ? | - | -
SMILES | Tau ThT inhib | FBPA coupling cs | Tau fluor counter | USP1 inh | Tau fibril FP
Cc1ccc2sc(-c3ccc(N)cc3)nc2c1 | 4.5µM | . | ? | ? | -
CCOCCCNC(=O)c1c(N)n(-c2ccc3c(c2)OCO3)c2nc3ccccc3nc12 | - | -35 | - | - | -
Cc1ccccc1NC(=O)c1cccc2nc3ccccc3nc12 | 8.9µM | . | ? | - | ?
CC(=O)Nc1ccc(C2C(C)CCC3C(=O)N4C(CCC(C)[C@@H]4c4ccc(NC(C)=O)cc4)C(=O)N32)cc1 (stereo partly drawn) | -[11.5 µM] | - | -[11.6 µM] | . | -[11.6 µM]
N#Cc1cccc(-c2cncnc2NCc2ccccc2)c1 | . | - | . | . | .
CC(=O)c1ccc(C2C=CC(Oc3ccc(-c4ccccc4)cc3)C(CO)O2)cc1 (stereo not drawn) | -[11.5 µM] | - | -[11.6 µM] | . | -[11.6 µM]
N=C1/C(=C/c2cccs2)C(=O)N=C2SN=C(SCc3ccccc3)N12 | 17.8µM | - | ? | - | -
Brc1ccc2nc(SCCOc3ccccc3)[nH]c2c1 | ? | . | 14µM[quencher] | ? | 28µM
CCCOc1ccc(C(=O)Nc2ccc(N3CCOCC3)cc2N2CCOCC2)cc1OCC | . | . | . | - | .
Cc1ccc(NC(=S)N/N=C/c2ccc([N+](=O)[O-])s2)cc1 | 5µM | - | 16µM[quencher] | - | ?
N=C(N)SCP(=O)(c1ccccc1)c1ccccc1 | ? | - | - | - | ?
O=S(=O)(c1ccccc1)c1nc(-c2cccs2)oc1SCc1ccccc1F | - | . | ? | - | ?
CN(C)c1ccc(N=Nc2ccccc2C(=O)OCC(=O)Nc2ccccc2C(F)(F)F)cc1 | 5µM | - | ? | - | ?
O=C(O)c1[nH]c2ccccc2c1C(c1ccccc1)c1c(C(=O)O)[nH]c2ccccc12 | . | - | . | - | .
CC1(C)CC(=O)C2=C(C1)N(c1ccccc1)C(=O)C(C(=O)OCc1ccccc1)C2 (stereo not drawn) | . | . | . | - | .
Cc1c(NC(=O)/C(C#N)=C/c2ccc(-c3ccc(Cl)c(Cl)c3)o2)c(=O)n(-c2ccccc2)n1C | 15.8µM | - | - | - | -
CC(=O)Oc1cccc(/C=C2\C=C(c3ccc(C)cc3)OC2=O)c1 | ? | - | - | - | -
Clc1ccccc1Nc1ncnc2c1nc1n2CCCCC1 | - | . | - | - | -
O=C(Nc1cccc(C(F)(F)F)c1)C1CCN(c2nnc(-n3cccc3)s2)CC1 | ? | . | ? | ? | -
N#CC1=C2SCN(C3CCCCC3)CN2C(=O)CC1c1c(F)cccc1Cl (stereo not drawn) | 31.6µM | . | - | 31.6µM | ?
COc1ccc(/C=C/C(=O)c2ccc[nH]2)c(OC)c1OC | - | - | - | - | -
CCN1CCN(Cc2c(O)ccc3c2O/C(=C\C=C\c2ccccc2OC)C3=O)CC1 | ? | - | ? | 28.2µM | -
CC(=O)c1ccc2cccc3c2c1N=CN3C | - | -43 | - | ? | -
CCN(CC)c1ccc(/C=C(/C#N)C(=O)NCc2ccccc2)o1 | ? | - | - | 32µM | -
Cc1ccc(S(=O)(=O)/N=C2\C=C(Nc3ccc(O)cc3)C(=O)c3ccccc32)cc1 | . | . | . | 11.2µM | .
SMILES | Tau ThT inhib | FBPA coupling cs | Tau fluor counter | USP1 inh | Tau fibril FP
COc1ccc(C(=O)/C=C/c2ccc(F)cc2)c(OC(=O)c2ccc([N+](=O)[O-])cc2)c1 | 10µM | - | 12.6µM[quencher] | - | -
CN(C)c1ccc(CNC(=O)CCCN2C(=O)c3cccnc3Oc3ccc(Cl)cc32)cc1 | - | . | - | - | -
O=C(O)c1cccc(S(=O)(=O)Nc2ccc3[nH]c(=O)[nH]c3c2)c1 | ? | - | ? | - | -
Cc1n[nH]c(=S)n1/N=C/c1ccc(-c2ccccc2[N+](=O)[O-])o1 | ? | - | - | - | -
O=C1Nc2cc3c(cc2C1=O)sc1ccccc13 | 1.1µM | - | ? | - | -
COC(=O)c1cnc(N2CCN(c3ccc(OC)cc3)CC2)c2ccccc12 | 11µM | . | ? | ? | -
CCOC(=O)c1c(C)[nH]c(C2=NNC(=Nc3ccc(OCC)cc3)SC2)c1C | 14.1µM | - | ? | ? | ?
